CYP2C19 inh: blockers of cytochrome P450 2C19 activity – biochemical, luminescence, ADME assay, primary screen. CYP2C19 Supersomes, luciferin-H EGE luminescence, 30 min. 21% of 96,000 active. P33261. inhibition, % at 5 µM;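 active = CYP2C19 inhibition above a set limit at 5 µM in the primary screen, cut at about 50% in these data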;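 also: plate controls were negative control wells for no effect and 2.5 mM tranylcypromine positive control for full effect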
Target sequence (P33261 whole entry, looked up): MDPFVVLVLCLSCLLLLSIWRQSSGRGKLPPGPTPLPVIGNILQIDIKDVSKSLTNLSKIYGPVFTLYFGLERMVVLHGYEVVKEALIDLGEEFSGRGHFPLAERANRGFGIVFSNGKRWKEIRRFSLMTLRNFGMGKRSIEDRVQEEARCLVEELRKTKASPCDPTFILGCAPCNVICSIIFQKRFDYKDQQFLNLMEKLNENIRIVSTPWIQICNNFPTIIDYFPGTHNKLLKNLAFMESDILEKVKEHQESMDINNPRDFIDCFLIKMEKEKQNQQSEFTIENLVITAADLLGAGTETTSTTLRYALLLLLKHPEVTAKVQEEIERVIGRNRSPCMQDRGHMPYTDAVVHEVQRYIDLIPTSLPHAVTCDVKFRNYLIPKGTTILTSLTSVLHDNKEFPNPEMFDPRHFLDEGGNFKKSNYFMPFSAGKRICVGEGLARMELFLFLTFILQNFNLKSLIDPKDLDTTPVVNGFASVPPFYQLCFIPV
CYP2C9 inhib: blockers of cytochrome P450 2C9 activity – biochemical, luminescence, ADME assay, primary screen; inhibition, % at 5 µM; CYP2C9 Supersomes, luciferin-H conversion; 20% of 96,000 active; P11712; AID 777, 2007;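 active = blocking of liver enzyme CYP2C9 beyond about 50% at 5 µM, limit read from the data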
CYP2C19 act: human CYP2C19 activators, primary screen, biochemical, luminescence | activation factor at 5 µM | AID 1025, 2008 | 96,000 tested, under 10 active | recombinant CYP2C19, luciferin-H EGE luminescence; stronger effect = higher value; 0 = fully inhibited enzyme, 1 = untreated enzyme;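 active = activation factor of at least 2 at 5 µM in the primary screen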;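 also: 0 = wells with 2.5 mM tranylcypromine and 1 = vehicle-only wells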
PostGolgi yeast: phenotypic screen on post-Golgi transport, primary screen. inhibition, % at 10 µM. post-Golgi transport phenotypic cell assay. 0.9% of 98,000 active;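 also: yeast cells grown in 1536-well plates; yeast grown about 18 h at 30C before absorbance read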
PostGolgi ctrl: growth inhibition of yeast control strain, primary screen, counter-screen for post-Golgi transport modulator project; efflux-deficient yeast background strain, growth absorbance A615, 16 h; inhibition, % at 10 µM; 5% of 98,000 active; AID 738, 2007
CYP2C9 act: human CYP2C9 activators, primary screen, biochemical, luminescence; activation factor at 5 µM; recombinant CYP2C9, luciferin-H conversion; stronger effect = higher value; factor 1 = untreated enzyme, 0 = blocked; 1.4% of 96,000 active; AID 1024, 2008;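 active = activation factor of 2 or more for CYP2C9 at a 5 µM dose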;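 also: 0 = sulfaphenazole-blocked wells and 1 = vehicle-only wells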
* hit, by the source's call; x = no result given. The list is not random: actives were taken first. Their share in the collection is about 32%. Rule as the data show it, unless noted: active = inhibition above about 30%; inactive = the rest.

SMILES	CYP2C19 inh	CYP2C9 inhib	CYP2C19 act	PostGolgi yeast	PostGolgi ctrl	CYP2C9 act
O=C(CSc1nnc(Cc2ccccc2)o1)NC1CCCCC1	52.3*	12.3	0.5	5.8	4.4	0.9
COc1cc(/C=N/n2cnnc2)ccc1OCc1ccc(C)cc1	48.6	69.6*	0.5	-4.4	7.5	0.3
O=C(Cn1c(-c2cncs2)nc2ccccc21)NCCc1ccccc1	90.9*	52.9*	0.1	4.0	-0.1	0.5
CC1CC(C)(C)N2C(=O)C3(Nc4ccccc4S3)c3cccc1c32 (configuration not stated)	52.3*	43.7	0.5	-0.8	44.5*	0.6
CCOC(=O)c1cnc2ccc(Br)cc2c1NCCO	2.7	16.3	1	12.2	5.0	0.8
CCN(CC)S(=O)(=O)c1ccc(NC(=O)CN(c2ccc(OC)cc2OC)S(C)(=O)=O)cc1	85.9*	100.0*	0.1	-1.8	24.4	0
COc1ccc2oc(=N)c(-c3nnc4n3CCCCC4)cc2c1	-9.2	12.8	1.1	3.8	9.6	0.9
Cc1cc2c(=O)n(CC(=O)NCC(=O)N3CCN(Cc4ccccc4)CC3)cnc2s1	17.1	51.8*	0.8	-9.9	21.5	0.5
CCOC(=O)c1nnn(CC(=O)Nc2cccc(Cl)c2C)c1C(=O)OCC	93.6*	67.2*	0.1	-7.7	12.2	0.3
O=C(CC(=O)c1ccccc1)Nc1ccc2c(c1)OCCO2	20.5	-12.9	0.8	0.3	3.3	1.1
C/C(=N\NC(=O)c1csc2ccccc12)c1ccc(O)cc1	84.3*	-175.2	0.2	-2.5	12.8	2.8*
CCOc1ccc(C(C)(C)C)cc1S(=O)(=O)N1CC(C)OC(C)C1 (configuration not stated)	79.2*	63.0*	0.2	-2.6	20.6	0.4
CCOC(=O)c1ccc(S(=O)(=O)N2CCC(C(=O)O)CC2)cc1	-0.7	6.7	1	-4.4	-3.8	0.9
O=C(c1cc2ccccc2oc1=O)N1CCSC1c1ccco1 (configuration not stated)	55.6*	-154.9	0.4	-13.5	0.2	2.5*
CC1Cc2nc(SCC(=O)N3CCN(c4ccccc4)CC3)n(CCc3ccccc3)c(=O)c2S1 (configuration not stated)	31.1	75.6*	0.7	-14.1	28.0	0.2
CCOC(=O)Nc1ccc(S(=O)(=O)Nc2cc(C)nc(C)n2)cc1	-9.8	16.1	1.1	-1.1	9.1	0.8
CC(=O)Nc1nonc1-c1nc2ccccc2n1Cc1nnc(C)o1	-5.3	-0.2	1.1	-3.5	6.3	1
CSc1ccc(Cn2nnc(C(=O)NCc3ccccc3)c2N)cc1	-18.3	16.7	1.2	-6.2	-0.8	0.8
COc1cccc(CN(CC2CCCO2)S(=O)(=O)c2ccc(S(=O)(=O)NCC3CCCO3)cc2)c1OC (configuration not stated)	13.1	33.9	0.9	-5.4	7.9	0.7
CC1(C)CC(=O)C2=C(C1)N(N1CCOCC1)C(N)=C(C#N)C2c1cccnc1 (configuration not stated)	5.3	8.1	0.9	-10.9	0.0	0.9
CCS(=O)(=O)Nc1c(C)n(C)n(-c2ccccc2)c1=O	11.5	9.0	0.9	-2.2	0.3	0.9
Cc1ccc(C2C(C#N)=C(N)SC(N)=C2C#N)o1	-0.8	47.8	1	1.0	6.3	0.5
CSc1nc(C2CC2)cc(-c2cccs2)c1C#N	5.0	-16.0	0.9	13.1	8.5	1.2
CCOC(=O)CSc1nnc([C@@H](NC(=O)OC(C)(C)C)C(C)C)o1	5.5	2.2	0.9	7.5	6.5	1
CCS(=O)(=O)N1CCN(c2ccc([N+](=O)[O-])c(NC(C)c3ccccc3)c2)CC1 (configuration not stated)	51.2*	65.6*	0.5	10.2	43.9*	0.3
SMILES	CYP2C19 inh	CYP2C9 inhib	CYP2C19 act	PostGolgi yeast	PostGolgi ctrl	CYP2C9 act
Fc1ccc(NC(=S)NN=C2CCCCCC2)cc1	9.7	8.0	0.9	7.2	1.8	0.9
Cc1csc(NC(=O)c2c(O)c3c(n(CC(C)C)c2=O)CCCC3)n1	14.5	51.4*	0.9	-4.2	25.8	0.5
Cc1ccccc1C(=O)Nc1cccc(NC(=O)c2ccc(-c3ccc(Br)cc3)o2)c1	17.5	55.5*	0.8	5.2	5.2	0.4
O=C1OCCC1Sc1nc2ccccc2s1 (configuration not stated)	61.6*	-88.4	0.4	4.4	-6.2	1.9
COc1cc(=O)[nH]c(=O)n1CC(=O)c1ccccc1	x	x	x	-0.5	2.2	x
CC(C)NC(=O)N(O)C1N(Cc2ccc3c(c2)OCO3)C(=S)SC1(C)C (configuration not stated)	98.3*	94.3*	0	-5.8	1.5	0.1
CC1=C(c2ccc(C)cc2)S(=O)(=O)N(CC(=O)O)C1=O	-6.7	82.0*	1.1	-5.9	7.8	0.2
CCOc1ccc(OCC)c(C2C(C#N)=C(N)N(c3cccnc3)C3=C2C(=O)CC(C)(C)C3)c1 (configuration not stated)	-13.8	1.2	1.1	2.8	-2.7	1
Cc1ccc(NC(=O)CN(C)S(=O)(=O)c2cccc3nsnc23)cc1C	34.8	77.7*	0.7	3.1	4.0	0.2
CC(=O)N1CCN(S(=O)(=O)c2ccccc2)C1c1ccccc1 (configuration not stated)	42.9	11.9	0.6	-2.6	7.7	0.9
COc1cc2c(cc1OC)C1=C(C#N)COCN1CC2	18.5	30.4	0.8	4.4	5.5	0.7
Cc1cccc(NC(=S)NNC(=O)c2sccc2C)c1	73.3*	88.0*	0.3	1.9	9.2	0.1
Cc1ccc(Cn2ccc(NC(=O)c3cc(-c4ccc(Br)cc4)on3)n2)cc1	-3.5	17.5	1	-5.3	2.4	0.8
CCCS(=O)(=O)N1CCN(C(=O)CCC2CCCC2)CC1	23.9	-5.0	0.8	-2.7	5.7	1.1
Cc1cccc(C)c1NC1=NC(=S)N(c2ccccc2)C12CCOC(C)(C)C2 (configuration not stated)	4.3	18.7	1	-7.8	5.7	0.8

Bioassay records from PubChem.
